In PubChem BioAssay (NCATS):
Records with an inconclusive call do not appear. Calls of active or inactive are those of the source. Calls follow the shape of the dose curve; as a rule, active = well fitted curve in the direction sought with a large enough effect; inconclusive = small, poorly fitted or top-dose-only effect, or another doubt; inactive = no such curve, though single readings can be large; an effect the other way counts as inactive or inconclusive.

Legend:
[1] = qHTS of pediatric cancer cell lines to identify multiple opportunities for drug repurposing: Primary screen for Saos-2 cells (AID 1347097); also: nearly all actives have a fitted effect of over 40% in size
In short: (§1)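 ATP-based luminescence (CellTiter-Glo) quantifies viability after a 48-hour exposure. Compounds are dosed across 8 or 11 final concentrations; DMSO and 2.3 µM bortezomib serve as controls.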

[2] = qHTS of pediatric cancer cell lines to identify multiple opportunities for drug repurposing: Primary screen for SK-N-SH cells (AID 1347098);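 also: DMSO served as neutral control and bortezomib at 2.3 µM as positive control; nearly all actives have a fitted effect of over 65% in size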
In short: (§2)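 Cells (500-1,000/well) rested 5 h, then received compounds for 48 h; metabolically active cells were measured by CellTiter-Glo luminescence. Final concentrations spanned up to 46 µM (MIPE, 11-point) or 0.59 nM-46 µM (NPC, 8-point) in primary screens, 11-point in follow-ups.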

[3] = qHTS of pediatric cancer cell lines to identify multiple opportunities for drug repurposing: Primary screen for NB1643 cells (AID 1347099); also: nearly all actives have a fitted effect of over 50% in size
In short: as §1

[4] = qHTS of pediatric cancer cell lines to identify multiple opportunities for drug repurposing: Primary screen for LAN-5 cells (AID 1347100)
In short: as §2

[5] = qHTS of pediatric cancer cell lines to identify multiple opportunities for drug repurposing: Primary screen for BT-12 cells (AID 1347101); also: nearly all actives have a fitted effect of over 25% in size
In short: as §2

[6] = qHTS of pediatric cancer cell lines to identify multiple opportunities for drug repurposing: Primary screen for Rh18 cells (AID 1347102); also: nearly all actives have a fitted effect of over 65% in size
In short: as §2

[7] = qHTS of pediatric cancer cell lines to identify multiple opportunities for drug repurposing: Primary screen for OHS-50 cells (AID 1347103); also: nearly all actives have a fitted effect of over 40% in size
In short: as §2

[8] = qHTS of pediatric cancer cell lines to identify multiple opportunities for drug repurposing: Primary screen for RD cells (AID 1347104); also: nearly all actives have a fitted effect of over 55% in size
In short: as §1

[9] = qHTS of pediatric cancer cell lines to identify multiple opportunities for drug repurposing: Primary screen for MG 63 (6-TG R) cells (AID 1347105); also: nearly all actives have a fitted effect of over 50% in size
In short: as §1

[10] = qHTS of pediatric cancer cell lines to identify multiple opportunities for drug repurposing: Primary screen for control Hh wild type fibroblast cells (AID 1347106);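 also: series mostly up to about 46 µM; a drop in luminescence marks cytotoxicity and a rise apparent proliferation; nearly all actives have a fitted effect of over 55% in size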
In short: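 Viability after 48 h compound treatment at 37C, 500-1,000 cells/well, read as ATP luminescence with CellTiter-Glo. Primary screens used 11-point (MIPE, 0.78 nM-46 µM) or 8-point (NPC, 0.59 nM-46 µM) final concentrations; follow-up screens used 11-point dilutions.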

[11] = qHTS of pediatric cancer cell lines to identify multiple opportunities for drug repurposing: Primary screen for Rh30 cells (AID 1347107); also: series mostly up to about 46 µM; nearly all actives have a fitted effect of over 75% in size
In short: as §2

[12] = qHTS of pediatric cancer cell lines to identify multiple opportunities for drug repurposing: Primary screen for Rh41 cells (AID 1347108);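 also: series mostly up to about 46 µM; luminescence drop marks cytotoxic hits; nearly all actives have a fitted effect of over 70% in size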
In short: as §1

Measured: Potency

CNC[C@H](O)[C@@H](O)[C@H](O)[C@H](O)CO
inactive: all assays above

O=C(O)c1ccccc1S
inactive: all assays above

COc1cc(NS(=O)(=O)c2ccc(N)cc2)nc(C)n1
inactive: all assays above

CNC(=O)c1cnn(-c2nc(N)c3ncn([C@@H]4O[C@H](CO)[C@@H](O)[C@H]4O)c3n2)c1
inactive: all assays above

Nc1c[n+](N2CCOCC2)no1
inactive: all assays above

COc1ccc2cc(C=O)ccc2c1
inactive: all assays above

C/C(=N\O)[C@@H](C)NCC(C)(C)CN[C@H](C)/C(C)=N/O
inactive: all assays above

C[N+]1(CC2COC(c3ccccc3)(c3ccccc3)O2)CCCCC1 (stereo unspecified)
inactive: all assays above

CC(=O)N[C@@H](CCC(N)=O)C(=O)O
inactive: all assays above

CCCCOC(=O)CCCCCCCCC(=O)OCCCC
not listed: [12]
inactive: all other assays above

CO/N=C(\C(=O)O)c1csc(NC(=O)CCl)n1
inactive: all assays above

NC(=O)NS(=O)(=O)c1ccc(Cl)cc1
inactive: all assays above

CO[C@]1(NC(=O)CSC(F)F)C(=O)N2C(C(=O)O)=C(CSc3nnnn3CCO)CO[C@H]21
not listed: [12]
inactive: all other assays above

O=[N+]([O-])c1nccn1CO[C@@H](CO)[C@H](O)CO
inactive: all assays above

CCOc1ncc(F)c(=O)[nH]1
inactive: all assays above

Cc1oc(=O)oc1COC(=O)[C@@H]1N2C(=O)[C@@H](NC(=O)[C@H](N)c3ccccc3)[C@H]2SC1(C)C
inactive: all assays above

CC(C)OP(=O)(CP(=O)(OC(C)C)OC(C)C)OC(C)C
inactive: all assays above

CCN1CCCC1CN (stereo unspecified)
inactive: all assays above

COc1ccc2c(c1)c(CC(=O)OC/C=C(\C)CC/C=C(\C)CCC=C(C)C)c(C)n2C(=O)c1ccc(Cl)cc1
inactive: all assays above
